An excerpt weighted towards active compounds, which were near 4.1% of everything screened.
hgDAF12 agonist – activates the H. glycines DAF-12 receptor ligand-binding domain | HEK293 GAL4-hgDAF12 UAS-luciferase reporter, agonist luminescence; normalized to butyrate control | activation, % at 6.8 µM | 370,000 tested, 1.8% active | AID 687014;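 active = activation above a cutoff set at the mean of all screened compounds plus 3 SD, cut at about 10% in these data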;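 also: 0% = DMSO wells and 100% = sodium butyrate wells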
DAX1 inh-1 – NR0B1 (DAX1) inhibition; 340,000 tested, 0.99% active; inhibition, % at 6.75 µM; HEK293 Gal4-DAX1 luciferase reporter, luminescence; AID 504766;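 active = inhibition above the mean over all tested compounds plus 3 SD, cut at about 4.2% in these data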;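 also: 0% = DAX1-transfected cells with DMSO and 100% = empty-vector control cells with DMSO; inhibition shows as a rise in luminescence from relieved DAX1 repression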
Target sequence (P51843 207-470 limits assumed): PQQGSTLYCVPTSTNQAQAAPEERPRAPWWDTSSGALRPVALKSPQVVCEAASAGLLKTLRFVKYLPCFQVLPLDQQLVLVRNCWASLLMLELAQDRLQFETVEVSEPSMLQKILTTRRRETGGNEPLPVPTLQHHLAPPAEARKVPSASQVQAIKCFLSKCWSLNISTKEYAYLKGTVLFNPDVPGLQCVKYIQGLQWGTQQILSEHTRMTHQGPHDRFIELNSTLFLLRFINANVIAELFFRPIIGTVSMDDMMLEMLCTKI
DAX1 inh-2 – inhibitors of DAX1 repression of SF-1 activated StAR promoter; 370,000 tested, 1.1% active; inhibition, % at 6.8 µM; HEK293T StAR-luciferase reporter, SF-1/DAX-1 repression relief;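 active = inhibition above the mean over all tested compounds plus 3 SD, cut at about 3.6% in these data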;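 also: 0% = DAX-1 cells with DMSO and 100% = cells lacking DAX-1 with DMSO; higher inhibition means more luminescence from relief of DAX-1 repression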
ssDAF12 agonist – activators of S. stercoralis DAF-12 nuclear receptor | AID 652126 | 370,000 tested, 1% active | HEK293 ssDAF-12/GRIP1 lit1-tk-luc reporter, luminescence; % of 3 µM dafachronic acid response | activation, % at 6.8 µM;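 active = activation above the mean over all tested compounds plus 3 SD, cut at about 0.9% in these data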;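 also: 0% = DMSO-only wells and 100% = 3 µM delta7-dafachronic acid wells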
hcDAF-12 act – activates DAF-12 receptor from parasite H. contortus; HEK293 hcDAF-12 lit1-tk-luc reporter, luminescence; 0% DMSO, 100% Δ7-dafachronic acid; activation, % at 6.8 µM; 370,000 tested, 1.4% active; AID 652067;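 active = activation above the mean of all tested compounds plus 3 SD, cut at about 5.5% in these data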;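 also: 100% = response to 3 µM Δ7-dafachronic acid high control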
Active calls of the source: *; nt = not tested or not shown.

SMILES | hgDAF12 agonist | DAX1 inh-1 | DAX1 inh-2 | ssDAF12 agonist | hcDAF-12 act
CCCc1cc(=O)oc2cc(OC(C)C(=O)NCC3CCC(C(=O)O)CC3)c(Cl)cc12 (stereo unspecified) | 1.0 | 4.5* | 0.8 | -1.4 | -1.0
COc1cccc(C2c3[nH]c4ccccc4c3C[C@H]3C(=O)N(C4CC4)CC(=O)N23)c1 (stereo partly specified) | -1.5 | -0.3 | 0.0 | -0.5 | 1.5
COc1ccc(C(=O)N(C)c2c(C)n(C)n(-c3ccccc3)c2=O)cc1OC | 5.9 | -1.1 | -0.1 | 0.9 | 0.4
O=C(c1ccc2c(c1)OCCCO2)c1cccs1 | 10.5* | 2.0 | 2.8 | 0.1 | 4.7
CCOc1ccc(NC(=O)c2cc(Cl)nc3ccccc23)cc1 | 0.8 | 4.3* | 0.3 | -0.4 | 1.0
CSC1=NC(=O)/C(=C/c2ccc(SC)cc2)S1 | 12.8* | 1.2 | 2.6 | -1.2 | 2.5
O=C(/C=C/NNC(=O)c1ccccc1)c1ccc([N+](=O)[O-])cc1 | 1.7 | 4.4* | 0.4 | -1.6 | -0.7
CCN(C[C@H]1N[C@@](Cc2ccccc2)(C(=O)OC)[C@H]2C(=O)N(Cc3ccccc3)C(=O)[C@@H]12)C(=O)C1CCCCC1 | 2.9 | 1.1 | 4.2* | 0.0 | 0.0
O=C(CCNS(=O)(=O)c1cccc(C(F)(F)F)c1)NC1CC1 | 0.2 | -0.2 | -0.7 | -0.9 | 1.3
O=C(Nc1nnc([C@H]2C[C@H](O)[C@@H](CO)O2)s1)c1cccc(C(F)(F)F)c1 | -0.5 | nt | 0.9 | -0.9 | -1.7
Cc1ccc(OCC(=O)N/N=C/c2c[nH]c3ccccc23)c([N+](=O)[O-])c1 | 2.2 | 1.9 | -0.7 | -0.5 | 6.2*
CC(=S)/C=C1\Sc2ccccc2N1C | -2.0 | 1.5 | -1.1 | -1.2 | -0.6
CCOc1cccc(C=NNC(=O)C(=O)Nc2cccc(C(F)(F)F)c2)c1O | -2.8 | nt | 0.1 | -1.8 | -1.9
COc1cc(/C=N/Nc2snc(SC)c2C#N)cc(OC)c1OC | -2.6 | -3.2 | -1.1 | -2.0 | -1.0
FC(F)(F)Oc1ccc(NC(=S)Nc2ccc(OC(F)(F)F)cc2)cc1 | 0.0 | 1.3 | 0.5 | -1.5 | -0.5
Cc1ccc(CSc2nnc(SCC(=O)N/N=C/c3ccc(C(=O)O)cc3)s2)cc1 | 2.1 | 4.3* | 1.5 | -1.6 | -0.5
COc1cc(-c2cnc3c(NC(C)=O)cc(-c4ccc(N5CCN(C)CC5)cc4)cn23)cc(OC)c1OC | -9.7 | nt | -4.1 | -2.5 | -4.8
COc1ccccc1N/C=C/c1onc(C)c1[N+](=O)[O-] | 9.4 | -2.4 | 2.9 | -0.5 | 3.8
O=C(Nc1ccccc1)Nc1cccn(Cc2c(F)cccc2Cl)c1=O | 10.5* | -1.1 | 1.7 | -1.9 | -0.6
CC1(C)Cc2nc3sc(C(=O)NCCCO)c(N)c3cc2CS1 | 7.2 | 5.0* | 0.9 | -1.2 | 1.0
CC(C)C[C@H]1COc2cccc(F)c2S(=O)(=O)N1Cc1cn(CCC2OCCO2)nn1 | -1.6 | nt | 0.6 | -1.6 | -2.6
Cc1cc(NC(=O)Cn2c(=O)oc3ccccc32)no1 | 0.4 | -0.1 | 1.0 | -1.3 | -0.2
COc1ccccc1NS(=O)(=O)c1cccc(C(=O)NCC(c2ccccc2OC)N2CCCC2)c1 (stereo unspecified) | 0.1 | 2.2 | 4.3* | -0.8 | 0.4
CC(=O)ON=C1C=CC(=C(C#N)c2ccccc2)C=C1 | -4.7 | nt | -5.8 | -1.2 | -0.4
O=C(NCCC1=CCCCC1)NC12CC3CC(CC(C3)C1)C2 | 5.2 | 0.2 | 3.7* | 0.0 | 4.7
SMILES | hgDAF12 agonist | DAX1 inh-1 | DAX1 inh-2 | ssDAF12 agonist | hcDAF-12 act
Cc1ccc(NC(=O)C2CCC(CNC(=O)[C@@H]3Cc4ccccc4CN3)CC2)c(C)c1 (stereo partly specified) | -0.1 | 1.0 | -0.2 | -0.7 | -1.3
O=C(CSc1nnc(-c2ccc(O)cc2)o1)Nc1cccc(O)c1 | 6.3 | 1.5 | 0.8 | 0.2 | 1.8
COc1ccccc1NS(=O)(=O)c1ccc(S(=O)(=O)N2CCOCC2)cc1 | -1.4 | 0.3 | -0.8 | -1.7 | -1.2
COc1cccc(-c2nnn(CC(C)=O)n2)c1 | 11.1* | 0.6 | 1.2 | -0.5 | 3.8
Cc1ccc2nc(-c3ccc(CN4CCC5(CC4)CNc4ccccc45)cc3)c(-c3ccccc3)nc2c1 | 4.4 | nt | -0.8 | -1.5 | -0.2
CCCc1nc2nc(C)c(NS(=O)(=O)c3ccc(CC(C)C)cc3)c(=O)n2[nH]1 | 1.7 | 4.3* | 0.0 | -1.2 | 0.4
O=C1c2ccccc2NC2(CCCCC2)N1N=C1CCCCC1 | 12.0* | 0.9 | 0.7 | -0.5 | 1.4
